For twelve sequences, binding signal results are on record in article PMC5700166.

Holding throughout (experiment): protein-binding microarray (PBM); PBM: ~300 nM protein, 6 mM HEPES pH 7.8, 80 mM KCl, 0.5 mM EDTA, 0.5 mM EGTA, 6% glycerol, 35 ng/ul poly-dIdC, 1% milk, 1 h, room temperature; Ap Aiptasia and Nv Nematostella (sea anemones) / Co Capsaspora / Aq Amphimedon (sponge) / Dm Drosophila / Hu human; RHD is the Rel homology domain; high values mean tight binding
Holding throughout (conditions): dsDNA, one strand shown

One assay concerns the target T1, GST-Ap-NF-kB RHD (Exaiptasia pallida (Aiptasia), UniProt A0A913YAJ5 2-422).
T1 sequence: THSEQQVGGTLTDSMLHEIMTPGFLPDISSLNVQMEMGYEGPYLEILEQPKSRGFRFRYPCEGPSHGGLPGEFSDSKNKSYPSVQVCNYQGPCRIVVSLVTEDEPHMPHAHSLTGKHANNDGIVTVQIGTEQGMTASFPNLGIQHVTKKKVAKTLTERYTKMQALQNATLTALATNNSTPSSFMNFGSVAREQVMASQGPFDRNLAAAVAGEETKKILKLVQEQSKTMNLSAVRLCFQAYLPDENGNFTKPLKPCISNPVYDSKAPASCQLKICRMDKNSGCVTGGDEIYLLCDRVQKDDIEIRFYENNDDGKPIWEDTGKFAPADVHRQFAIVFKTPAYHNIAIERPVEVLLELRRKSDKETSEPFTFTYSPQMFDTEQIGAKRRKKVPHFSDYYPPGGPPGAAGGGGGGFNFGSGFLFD

The target of assay [1] is T2, GST-Nv-NF-kB (Cys allele) (Nematostella vectensis, UniProt E5G601 2-411).
T2 sequence: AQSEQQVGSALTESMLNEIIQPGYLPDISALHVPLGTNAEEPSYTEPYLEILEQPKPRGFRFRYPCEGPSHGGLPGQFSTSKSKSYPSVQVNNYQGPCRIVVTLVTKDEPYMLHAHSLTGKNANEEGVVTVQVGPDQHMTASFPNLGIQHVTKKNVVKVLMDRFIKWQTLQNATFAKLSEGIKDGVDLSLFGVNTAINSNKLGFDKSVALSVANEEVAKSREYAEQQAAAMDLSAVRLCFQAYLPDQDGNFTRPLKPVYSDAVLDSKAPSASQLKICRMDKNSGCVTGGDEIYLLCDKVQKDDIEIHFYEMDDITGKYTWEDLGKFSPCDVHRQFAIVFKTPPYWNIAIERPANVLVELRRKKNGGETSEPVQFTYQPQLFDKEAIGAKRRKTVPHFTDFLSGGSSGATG

Assay [2] addresses T3, GST-Nv-NF-kB (Ser allele) (Nematostella vectensis, UniProt A7UNT2 2-411).
T3 sequence: T2 sequence with Q21R, C66S, S207N, E215Q, V217A, E225K, A268E, D399E

The target in a further assay is T4, GST-Co-NF-kB (Capsaspora owczarzaki, UniProt F1ARL5 200-546).
T4 sequence: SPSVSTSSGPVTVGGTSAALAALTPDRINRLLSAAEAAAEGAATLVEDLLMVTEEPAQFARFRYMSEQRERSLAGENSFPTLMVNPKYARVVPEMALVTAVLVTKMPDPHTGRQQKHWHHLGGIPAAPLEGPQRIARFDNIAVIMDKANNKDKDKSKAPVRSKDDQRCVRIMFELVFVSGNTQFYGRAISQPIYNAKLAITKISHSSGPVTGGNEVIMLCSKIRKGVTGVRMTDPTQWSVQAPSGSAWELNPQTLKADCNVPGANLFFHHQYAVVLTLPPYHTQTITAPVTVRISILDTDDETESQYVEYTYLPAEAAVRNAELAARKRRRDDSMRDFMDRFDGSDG

The target in another assay is T5, GST-Dm-Relish (Drosophila melanogaster, UniProt Q94527 99-473).
T5 sequence: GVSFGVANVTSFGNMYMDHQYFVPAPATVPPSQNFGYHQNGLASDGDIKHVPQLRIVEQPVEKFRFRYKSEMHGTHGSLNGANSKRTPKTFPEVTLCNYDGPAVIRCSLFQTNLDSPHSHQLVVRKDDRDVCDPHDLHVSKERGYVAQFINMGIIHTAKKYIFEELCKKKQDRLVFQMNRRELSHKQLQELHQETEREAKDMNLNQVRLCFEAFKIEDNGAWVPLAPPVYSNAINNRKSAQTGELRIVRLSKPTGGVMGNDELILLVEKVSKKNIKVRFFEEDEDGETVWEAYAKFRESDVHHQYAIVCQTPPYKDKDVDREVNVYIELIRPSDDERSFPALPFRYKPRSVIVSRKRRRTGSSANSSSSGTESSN

A further assay has as its target T6, GST-Aq-NF-kB (Amphimedon queenslandica, UniProt A9Y5G7 2-389).
T6 sequence: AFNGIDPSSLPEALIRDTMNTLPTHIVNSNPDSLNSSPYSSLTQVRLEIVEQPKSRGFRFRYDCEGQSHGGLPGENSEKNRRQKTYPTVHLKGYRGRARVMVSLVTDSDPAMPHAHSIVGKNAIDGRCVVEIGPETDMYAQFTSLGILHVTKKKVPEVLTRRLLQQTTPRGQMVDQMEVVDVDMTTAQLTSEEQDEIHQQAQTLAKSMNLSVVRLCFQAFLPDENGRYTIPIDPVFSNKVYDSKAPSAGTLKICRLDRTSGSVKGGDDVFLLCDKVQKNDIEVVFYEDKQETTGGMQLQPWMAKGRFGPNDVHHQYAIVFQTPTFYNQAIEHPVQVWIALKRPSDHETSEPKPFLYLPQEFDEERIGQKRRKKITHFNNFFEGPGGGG

The next assay concerns the target GST-Hu-p50 (Homo sapiens, UniProt P19838 7-356).

Numbering of substitutions follows the chain as printed.

GST-Hu-p50, sequence (P19838 7-356): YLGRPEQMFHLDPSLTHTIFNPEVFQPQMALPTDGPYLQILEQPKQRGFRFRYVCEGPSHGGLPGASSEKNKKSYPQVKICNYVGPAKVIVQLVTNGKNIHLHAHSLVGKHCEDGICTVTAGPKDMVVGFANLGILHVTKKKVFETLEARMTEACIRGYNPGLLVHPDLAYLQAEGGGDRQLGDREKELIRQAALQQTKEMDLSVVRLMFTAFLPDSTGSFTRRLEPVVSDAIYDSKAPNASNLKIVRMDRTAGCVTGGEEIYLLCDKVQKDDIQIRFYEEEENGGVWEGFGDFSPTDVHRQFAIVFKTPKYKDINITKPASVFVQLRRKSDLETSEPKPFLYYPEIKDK

With “CCGATTAACATCAGAATTTCCCATGATGTTAATCGGGTCTTGATTCGCTTGACGCTGCTG”, the binding signal with GST-Ap-NF-kB RHD turned out to be 3.88 z-score; in assay [1], 5.46 z-score; in assay [2] it was 4.83 z-score; with GST-Co-NF-kB, 4.63 z-score; with GST-Dm-Relish it was 3.42 z-score; in the assay with GST-Aq-NF-kB, 5.17 z-score. The same sequence yielded a binding signal in the assay with GST-Hu-p50 of 4.04 z-score.

For “CCGATTAACATCAGGGGAATTACTGATGTTAATCGGGTCTTGATTCGCTTGACGCTGCTG”, the binding signal with GST-Ap-NF-kB RHD is 8.73 z-score; in assay [1] it was 10.6 z-score; in assay [2], 10.2 z-score; with GST-Co-NF-kB, 7.45 z-score; in the assay with GST-Dm-Relish, 10.2 z-score; with GST-Aq-NF-kB, 8.27 z-score. The sequence further came in with a binding signal in the assay with GST-Hu-p50 of 7.09 z-score.

With “CCGATTAACATCAGGGGGCAATATGATGTTAATCGGGTCTTGATTCGCTTGACGCTGCTG”, the binding signal with GST-Ap-NF-kB RHD is 3.43 z-score; in assay [1], 3.24 z-score; in assay [2], 3.15 z-score; with GST-Co-NF-kB, 4.37 z-score; with GST-Dm-Relish, 2.2 z-score; in the assay with GST-Aq-NF-kB it was 3.54 z-score. The same sequence returned a binding signal with GST-Hu-p50 of 3.82 z-score.

As for “CCGATTAACATCAAAAAATCCCCTGATGTTAATCGGGTCTTGATTCGCTTGACGCTGCTG”, the binding signal with GST-Ap-NF-kB RHD came to 11.7 z-score; in assay [1], 11.9 z-score; in assay [2], 13.6 z-score; with GST-Co-NF-kB, 6.83 z-score; with GST-Dm-Relish it was 10.7 z-score; with GST-Aq-NF-kB, 9.56 z-score. Also, the binding signal in the assay with GST-Hu-p50 was 8.06 z-score.

On to “CCGATTAACATCACGGGAAATTCTGATGTTAATCGGGTCTTGATTCGCTTGACGCTGCTG”, for which the binding signal with GST-Ap-NF-kB RHD was determined as 5.1 z-score; in assay [1], 6.52 z-score; in assay [2], 5.98 z-score; in the assay with GST-Co-NF-kB it was 5.06 z-score; with GST-Dm-Relish, 3.57 z-score; with GST-Aq-NF-kB, 6.47 z-score. Besides, the binding signal with GST-Hu-p50 was 4.83 z-score.

Turning to “CCGATTAACATCAGGGGAAGTAATGATGTTAATCGGGTCTTGATTCGCTTGACGCTGCTG”, the binding signal with GST-Ap-NF-kB RHD was 4.58 z-score; in assay [1] it was 6.3 z-score; in assay [2], 7.78 z-score; with GST-Co-NF-kB, 5.87 z-score; with GST-Dm-Relish, 6.8 z-score; with GST-Aq-NF-kB, 4.63 z-score. The sequence further yielded a binding signal with GST-Hu-p50 of 5.36 z-score.

In the case of “CCGATTAACATCAGGGGAATAAATGATGTTAATCGGGTCTTGATTCGCTTGACGCTGCTG”, the binding signal came to 6.25 z-score with GST-Ap-NF-kB RHD; 7.82 z-score in assay [1]; 8.47 z-score in assay [2]; 8.22 z-score in the assay with GST-Co-NF-kB; 5.48 z-score with GST-Dm-Relish; 5.94 z-score with GST-Aq-NF-kB. In the assay with GST-Hu-p50, this sequence had a binding signal of 5.62 z-score.

As for “CCGATTAACATCAGCAAATCCCCTGATGTTAATCGGGTCTTGATTCGCTTGACGCTGCTG”, the binding signal was 6.73 z-score with GST-Ap-NF-kB RHD; 7.25 z-score in assay [1]; 9.83 z-score in assay [2]; 2.93 z-score in the assay with GST-Co-NF-kB; 5.54 z-score with GST-Dm-Relish; 5.19 z-score in the assay with GST-Aq-NF-kB. Also, the binding signal with GST-Hu-p50 was 6.91 z-score.

“CCGATTAACATCAAATAAACCCCTGATGTTAATCGGGTCTTGATTCGCTTGACGCTGCTG”: the binding signal with GST-Ap-NF-kB RHD is 4.74 z-score; in assay [1] it was 5.11 z-score; in assay [2], 4.3 z-score; in the assay with GST-Co-NF-kB, 2.32 z-score; with GST-Dm-Relish, 6.13 z-score; in the assay with GST-Aq-NF-kB it was 5.4 z-score. This sequence also gave a binding signal with GST-Hu-p50 of 4.96 z-score.

Turning to “CCGATTAACATCAGAATCCCCCCTGATGTTAATCGGGTCTTGATTCGCTTGACGCTGCTG”, the binding signal with GST-Ap-NF-kB RHD was found to be 9.22 z-score; in assay [1], 7.84 z-score; in assay [2], 8.55 z-score; with GST-Co-NF-kB it was 7.63 z-score; with GST-Dm-Relish, 8.81 z-score; in the assay with GST-Aq-NF-kB, 7.37 z-score. In the assay with GST-Hu-p50, this sequence showed a binding signal of 7.06 z-score.

Turning to “CCGATTAACATCACTATACCCCCTGATGTTAATCGGGTCTTGATTCGCTTGACGCTGCTG”, the binding signal in the assay with GST-Ap-NF-kB RHD was 4.71 z-score; in assay [1], 2.52 z-score; in assay [2], 3.85 z-score; with GST-Co-NF-kB, 4.36 z-score; with GST-Dm-Relish, 2.21 z-score; with GST-Aq-NF-kB, 2.68 z-score. In addition, the binding signal in the assay with GST-Hu-p50 came to 3.41 z-score.

In the case of “CCGATTAACATCAAGGGGATCCCTGATGTTAATCGGGTCTTGATTCGCTTGACGCTGCTG”, the binding signal with GST-Ap-NF-kB RHD amounted to 9.22 z-score; in assay [1] it was 6.41 z-score; in assay [2], 7.34 z-score; with GST-Co-NF-kB, 3.82 z-score; with GST-Dm-Relish it was 10.3 z-score; with GST-Aq-NF-kB it was 6.69 z-score. For the same sequence, the binding signal with GST-Hu-p50 was found to be 5.5 z-score.
